Outcome and Potency data for ten compounds are collected here from PubChem BioAssay (NCATS).

A short description of assay [1]: NS1 protein of Zika virus - qHTS assay to identify small molecule inhibitors in human HEK 293 cells (AID 1347053). Also: series mostly up to about 46 µM; nearly all actives have a fitted effect of over 55% in size. Summed up:
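HEK 293 cells, seeded 20 h at 37 C, were pretreated with compound 1 h, then infected with ZIKV MR766 (MOI = 0.5) for 24 h. NS1 was read by TR-FRET with two anti-NS1 antibodies, normalized to uninfected and infected wells.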
(In general: qHTS replaces the single test concentration by a dilution series.)

Assay [2] can be described thus: qHTS of pediatric cancer cell lines to identify multiple opportunities for drug repurposing: Primary screen for DAOY cells (AID 1347090). Also: series mostly up to about 46 µM; nearly all actives have a fitted effect of over 55% in size. An outline of the steps:
(§1)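 Eight- or eleven-point concentration series, 48 h treatment at 37 degrees C in growth media; readout CellTiter-Glo luminescence. Potency and efficacy were taken from the concentration-response curves.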

A short description of assay [3]: qHTS of pediatric cancer cell lines to identify multiple opportunities for drug repurposing: Primary screen for SJ-GBM2 cells (AID 1347091). Summed up: as §1
Assay [4] can be described thus: qHTS of pediatric cancer cell lines to identify multiple opportunities for drug repurposing: Primary screen for A673 cells (AID 1347092). Also: nearly all actives have a fitted effect of over 45% in size. An outline of the steps:
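Cell viability of A673 measured by CellTiter-Glo ATP luminescence after 48 hours compound exposure. Dilution series spanned 0.78 nM to 46 µM (MIPE, 11-point) or 0.59 nM to 46 µM (NPC, 8-point); bortezomib 2.3 uM positive control.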

The nature of assay [5]: qHTS of pediatric cancer cell lines to identify multiple opportunities for drug repurposing: Primary screen for SK-N-MC cells (AID 1347093). Also: potency is read from the fitted curve at half-maximal effect. Summed up:
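Metabolically active cells were quantified by ATP-dependent luminescence (CellTiter-Glo, 15 min at room temperature) following 48 h treatment. Cells had been plated at 500-1,000 per well and settled for 5 h beforehand.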

Assay [6] in a line: qHTS of pediatric cancer cell lines to identify multiple opportunities for drug repurposing: Primary screen for BT-37 cells (AID 1347094). Also: series mostly up to about 57 µM. Summed up:
(§2)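 Viability was measured as metabolically active cells after 48 hours of treatment, read by CellTiter-Glo luminescence. Compounds were tested at multiple final concentrations, giving concentration-response curves.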

A short description of assay [7]: qHTS of pediatric cancer cell lines to identify multiple opportunities for drug repurposing: Primary screen for NB-EBc1 cells (AID 1347095). Summed up:
as §2

Assay [8] in a line: qHTS of pediatric cancer cell lines to identify multiple opportunities for drug repurposing: Primary screen for U-2 OS cells (AID 1347096). Also: nearly all actives have a fitted effect of over 50% in size. An outline of the steps:
(§3)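 Cells (500-1,000/well) in growth media were settled 5 h at 37 degrees C, then given compounds for 48 h. Viability was read as CellTiter-Glo luminescence. Primary runs used MIPE at 11 points (0.78 nM-46 µM) and NPC at 8 points (0.59 nM-46 µM); follow-ups used 11 points.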

Assay [9] can be described thus: qHTS of pediatric cancer cell lines to identify multiple opportunities for drug repurposing: Primary screen for Saos-2 cells (AID 1347097). Also: nearly all actives have a fitted effect of over 40% in size. An outline of the steps: as §2
The nature of assay [10]: qHTS of pediatric cancer cell lines to identify multiple opportunities for drug repurposing: Primary screen for SK-N-SH cells (AID 1347098).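 Also: DMSO served as neutral control and bortezomib at 2.3 µM as positive control; nearly all actives have a fitted effect of over 65% in size.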 Summed up: (§4)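 Cells (500-1,000/well) rested 5 h, then received compounds for 48 h; metabolically active cells were measured by CellTiter-Glo luminescence. Final concentrations spanned up to 46 µM (MIPE, 11-point) or 0.59 nM-46 µM (NPC, 8-point) in primary screens, 11-point in follow-ups.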

Assay [11] is described as follows: qHTS of pediatric cancer cell lines to identify multiple opportunities for drug repurposing: Primary screen for LAN-5 cells (AID 1347100). Summed up: as §3
A short description of assay [12]: qHTS of pediatric cancer cell lines to identify multiple opportunities for drug repurposing: Primary screen for BT-12 cells (AID 1347101). Also: nearly all actives have a fitted effect of over 25% in size. Summed up:
as §4

Assay [13] in a line: qHTS of pediatric cancer cell lines to identify multiple opportunities for drug repurposing: Primary screen for Rh18 cells (AID 1347102). Also: nearly all actives have a fitted effect of over 65% in size. An outline of the steps:
as §3

A short description of assay [14]: qHTS of pediatric cancer cell lines to identify multiple opportunities for drug repurposing: Primary screen for OHS-50 cells (AID 1347103). Also: nearly all actives have a fitted effect of over 40% in size. An outline of the steps: as §4
Assay [15] in a line: qHTS of pediatric cancer cell lines to identify multiple opportunities for drug repurposing: Primary screen for RD cells (AID 1347104). Also: nearly all actives have a fitted effect of over 55% in size. Summed up:
as §2

A short description of assay [16]: qHTS of pediatric cancer cell lines to identify multiple opportunities for drug repurposing: Primary screen for MG 63 (6-TG R) cells (AID 1347105). Also: nearly all actives have a fitted effect of over 50% in size. An outline of the steps:
as §2

Assay [17] can be described thus: qHTS of pediatric cancer cell lines to identify multiple opportunities for drug repurposing: Primary screen for control Hh wild type fibroblast cells (AID 1347106).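 Also: series mostly up to about 46 µM; a drop in luminescence marks cytotoxicity and a rise apparent proliferation; nearly all actives have a fitted effect of over 55% in size.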 An outline of the steps:
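Viability after 48 h compound treatment at 37C, 500-1,000 cells/well, read as ATP luminescence with CellTiter-Glo. Primary screens used 11-point (MIPE, 0.78 nM-46 µM) or 8-point (NPC, 0.59 nM-46 µM) final concentrations; follow-up screens used 11-point dilutions.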

Assay [18] can be described thus: qHTS of pediatric cancer cell lines to identify multiple opportunities for drug repurposing: Primary screen for Rh30 cells (AID 1347107). Also: series mostly up to about 46 µM; nearly all actives have a fitted effect of over 75% in size. Summed up:
as §3

A short description of assay [19]: qHTS of pediatric cancer cell lines to identify multiple opportunities for drug repurposing: Primary screen for NB1643 cells (AID 1347099). Also: nearly all actives have a fitted effect of over 50% in size. An outline of the steps:
as §2

Molecules are shown by their SMILES. Results filed as inconclusive are left out. Unmarked numbers belong to inactive results. Calls of active or inactive are those of the source. Calls follow the shape of the dose curve; as a rule, active = well fitted curve in the direction sought with a large enough effect; inconclusive = small, poorly fitted or top-dose-only effect, or another doubt; inactive = no such curve, though single readings can be large; an effect the other way counts as inactive or inconclusive.

As to `COC(=O)c1cccnc1`, the compound was classed as inactive in assay [1], in [2], in [3], in [4], in assay [6] and in assay [7]. The compound was called inactive in [8], in [9], in assay [10], in assay [11], in [12] and in assay [13]. In addition, the compound was called inactive in assay [14], in assay [15], in assay [16], in assay [17] and in assay [18]. In addition, in assay [5], the Potency result was “inactive”.
In the case of `COc1ccc(Cc2cnc(N)nc2N)cc1OC`, the outcome in assay [1], in [2], in [4], in assay [6], in assay [8] and in assay [9] was inactive. The compound was classed as inactive in assay [10], in [11], in assay [12], in assay [14], in [15] and in [16]. Besides, the compound was called inactive in [17] and in [18]. The Potency in [5] is 7.5 µM (active). In [19], the Potency result is “inactive”.
For the compound `CC1(C)[C@@H](OC(=O)CCC(=O)O)CC[C@]2(C)[C@H]3C(=O)C=C4[C@@H]5C[C@@](C)(C(=O)O)CC[C@]5(C)CC[C@@]4(C)[C@]3(C)CC[C@@H]12`, the call in assay [1], in assay [2], in [3], in assay [4], in [6] and in assay [7] was inactive. Besides, the compound was classed as inactive in assay [8], in assay [9], in [10], in assay [11], in assay [12] and in assay [13]. Moreover, the outcome in [14], in assay [15], in [17] and in [18] was inactive. For the same compound, the Potency entry in assay [5] was “inactive”.
As to `O=C(/C=C/c1ccc(O)c(O)c1)O[C@@H]1C[C@@](OC(=O)/C=C/c2ccc(O)c(O)c2)(C(=O)O)C[C@@H](O)[C@@H]1O`, the outcome in assay [1], in [2], in assay [3], in assay [4], in [6] and in assay [8] was inactive. The outcome in assay [9], in assay [10], in assay [11], in assay [12], in assay [13] and in assay [15] was inactive. Further, the result in assay [16], in assay [17] and in assay [18] was inactive. For the same compound, in [5], the Potency entry is “inactive”.
For the compound `CC1CCc2cc(F)cc3c(=O)c(C(=O)O)cn1c23` (stereo not given), the compound was classed as inactive in [1], in [2], in [3], in assay [4], in [6] and in assay [7]. Further, the compound was classed as inactive in assay [8], in assay [9], in [10], in assay [11], in assay [12] and in assay [14]. The compound was called inactive in assay [15], in assay [17] and in assay [18]. Further, the Potency entry in [5] and in assay [19] was “inactive” in each case.
On to `CCCCC1(COC(=O)CCC(=O)O)C(=O)N(c2ccccc2)N(c2ccccc2)C1=O`, for which the result in assay [1], in assay [2], in [4], in assay [6], in [7] and in assay [8] was inactive. In addition, the compound was called inactive in assay [9], in assay [10], in assay [11], in assay [13], in assay [14] and in assay [15]. In addition, the result in assay [16], in assay [17] and in assay [18] was inactive. The Potency result in [5] and in [19] was “inactive” in each case.
Turning to `NS(=O)(=O)c1cc2c(cc1C(F)(F)F)NCNS2(=O)=O`, the result in assay [1], in assay [2], in assay [3], in [4], in [6] and in [8] was inactive. Besides, the compound was classed as inactive in assay [9], in [10], in assay [11], in assay [12], in assay [13] and in assay [14]. The outcome in [15], in assay [16], in [17] and in [18] was inactive. For the same compound, the Potency entry in assay [5] and in assay [19] was “inactive” throughout.
With `CCCCCC(C)N` (stereo not given), the result in assay [1], in assay [2], in assay [3], in assay [4], in assay [6] and in assay [8] was inactive. In addition, the outcome in [9], in assay [10], in [11], in [12], in [13] and in [14] was inactive. Moreover, the call in assay [15], in [16], in assay [17] and in assay [18] was inactive. The Potency result in assay [5] and in assay [19] was “inactive” each time.
Regarding `CC(C)c1cc2c(cc1S(=O)(=O)O)[C@@]1(C)CCC[C@@](C)(C(=O)O)[C@@H]1CC2`, the compound was classed as inactive in [1], in assay [2], in assay [3], in assay [4], in assay [6] and in assay [7]. Moreover, the result in assay [8], in [9], in assay [11], in assay [13], in [15] and in [16] was inactive. The result in assay [17] and in assay [18] was inactive. The Potency entry in assay [5] and in assay [19] was “inactive” throughout.
Regarding `CNCc1ccccc1`, the call in assay [1], in assay [2], in assay [3], in assay [4], in assay [6] and in [7] was inactive. For the same compound, the outcome in assay [8], in [9], in [10], in assay [11], in assay [12] and in assay [13] was inactive. The compound was classed as inactive in assay [14], in assay [15], in [17] and in assay [18]. For the same compound, in assay [19], the Potency result was “inactive”.
